Compound activity: PubChem BioAssay, Broad Institute
RAD52 anneal inh: inhibitors of human RAD52 DNA annealing; P43351; recombinant RAD52 DNA annealing, FRET fluorescence; inhibition, % at 18.7 µM; hit rate 0.46% among 360,000;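 active = every replicate showing at least 50% inhibition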
NSD2 HMT inh: inhibitors of human histone methyltransferase NSD2. AID 743445. O96028. NSD2 peptide methylation, AlphaScreen, 120 min. inhibition, % at 12.5 µM. hit rate 0.54% among 310,000; in the data active = inhibition above about 50%
Glyco luc inh: blocks N-linked glycosylation in D54 reporter cells; D54 ERlucT glycosylation luciferase reporter, 24 h; percent of 100 nM tunicamycin response; reporter increase, % at 12.5 µM; hit rate 0.23% among 360,000; AID 588692;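 active = mean luciferase reporter signal, scaled so untreated is 0 and the glycosylation-blocking control 100, at or above a set limit in every replicate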;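 also: luciferase carries N-glycosylation sites so blocking glycosylation raises the light; 0% = median of neutral control wells and 100% = median of 100 nM tunicamycin wells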
RAD54 inh: blocks human RAD54 Holliday junction branch migration | FAM/BHQ fluorescence | inhibition, % at 10.4 µM | hit rate 0.14% among 360,000 | AID 602329 | Q92698;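 active = mean normalized replicate activity at least 40 and at least half of replicates scoring 40 or more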;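 also: 0% = median of neutral control wells and 100% = median of positive control wells; inhibitors cause a drop in the FAM fluorescence signal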
Casp6 inh: caspase-6 (human) enzyme inhibition. P55212. hit rate 0.53% among 350,000. inhibition, % at 12.5 µM. purified caspase-6, Z-VEID-R110 cleavage fluorescence;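 active = mean inhibition across replicates at least about 35%, with every replicate also reaching that limit, limit read from the data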;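 also: 0% = median of neutral control wells and 100% = no fluorescence left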
Target sequence (P55212 24-179 limits assumed): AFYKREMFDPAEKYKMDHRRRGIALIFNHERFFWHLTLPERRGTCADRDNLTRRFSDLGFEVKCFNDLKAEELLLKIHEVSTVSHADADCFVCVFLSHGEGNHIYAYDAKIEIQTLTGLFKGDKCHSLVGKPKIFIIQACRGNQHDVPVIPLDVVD
Target sequence (P55212 194-293 limits assumed): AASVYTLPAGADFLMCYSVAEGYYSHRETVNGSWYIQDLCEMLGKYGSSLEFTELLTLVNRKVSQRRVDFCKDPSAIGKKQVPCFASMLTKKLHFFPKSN
AlphaScreen art: interferes with AlphaScreen signal, flagging NSD2 false positives | shares compounds with NSD2 HMT inh | AlphaScreen artifact counterscreen, preloaded methylated H4 peptide | AC35, µM (highest dose often 10 µM), inactives show top-dose activity change, negative = signal loss | hit rate 9.4% among 1,500; call rule not given here
Active calls of the source: *; x = not tested or not shown. Sampled rows, rich in hits. Any-hit rate of the full collection: about 1.2%.

SMILES	RAD52 anneal inh	NSD2 HMT inh	Glyco luc inh	RAD54 inh	Casp6 inh	AlphaScreen art
Cc1cc(/C=N/NC(=O)c2cccc(N(C)C)c2)c(C)n1-c1cc(C(=O)O)cc(C(=O)O)c1	-49	55*	2	x	35	-4%
O=C(NCC1CC1)[C@@H]1[C@@H](CO)[C@@H]2Cn3c(ccc(-c4ccccc4)c3=O)[C@H]1N2CC1CC1	9	x	x	-5	-3	x
COCCNc1nc(-c2ccccc2)nc2ccccc12	-7	51*	2	x	-1	-3%
C[C@H]1CN([C@@H](C)CO)S(=O)(=O)c2ccc(-c3ccncc3)cc2O[C@H]1CN(C)C	-3	x	x	0	0	x
CN(C)CCn1c(=O)n(Cc2ccccc2)c(=O)c2c3c(sc21)CCCCC3	14	5	0	1	4	x
Cc1[nH][nH]c(=O)c1C(c1ccc(-c2ccc(C(=O)O)cc2)o1)c1c(C)[nH][nH]c1=O	-16	89*	7	x	9	1%
CCCC(=O)N1CCC2(CC1)CN(C(=O)COC)[C@@H](CO)c1c2c2ccc(OC)cc2n1C	-7	x	x	x	1	x
COc1ccc(S(=O)(=O)N(C)C[C@H]2Oc3ccc(NC(=O)c4ccncc4)cc3CC(=O)N([C@@H](C)CO)C[C@@H]2C)cc1	13	x	x	-1	0	x
CN(CC(=O)Nc1ccc(Cl)c(Cl)c1)C(=O)c1ccccc1SCC(=O)N1CCCC1	-54	-5	-1	-6	1	x
O=C(c1cc(-c2ccc(Cl)c(Cl)c2)on1)N1CCCCCC1	-1	81*	-1	-5	-2	-2%
COc1cccc2[nH]c3c(=O)[nH]cnc3c12	-13	-2	2	-4	-2	x
Cc1cccc(NC(=S)N2CCN(c3ccccc3F)CC2)c1C	0	57*	1	-4	2	-5%
Cc1cc(=O)n(Cc2ccccc2)c(O)c1C#N	-277	53*	1	-19	12	-7%
CC(C)(C)C1CCC2(CC1)C(Nc1cccc(C(F)(F)F)c1)=NC(=S)N2CC#N (stereo not given)	x	64*	-8	-38	x	2%
CCn1c2ccccc2c2cc(NC(=O)c3cc(OC)cc(OC)c3)ccc21	-20	-1	9	x	0	x
CC1CC(C)CN(C(=O)c2cc(-c3ccncc3)nc3ccccc23)C1 (stereo not given)	-7	x	1	4	-75	x
O=C(NCc1ccc(F)cc1)c1cccc2c1C(=O)c1ccc(Cl)cc1S2(=O)=O	-15	x	x	x	1	x
COc1cc(-c2nnc(SCc3cc(=O)oc4cc(O)c(O)cc34)o2)cc(OC)c1OC	x	83*	-1	4	x	0.99µM*
Cc1ccc(/C=C/c2nnc(-c3cccs3)o2)cc1	x	2	-14	-4	x	x
COc1ccc(NC(=O)Nc2ccc3c(c2)C(=O)N([C@H](C)CO)C[C@H](C)[C@H](CN(C)CC2CC2)OCCCC[C@H](C)O3)cc1	41	x	x	7	-9	x
C[C@@H]1CN([C@H](C)CO)C(=O)c2cccc(N(C)C)c2O[C@@H]1CN(C)Cc1ccc(C(=O)O)cc1	-2	x	x	-5	-3	x
COc1ccc2c(c1)Cc1sc(NC(C)=O)nc1-2	x	95*	-3	1	x	-5%
CC(C(=O)O)N1C(=O)/C(=C/C=C/c2ccco2)SC1=S (stereo not given)	x	176*	0	18	x	4.3µM*
CCCN1C[C@H](C)[C@@H](OC)CN(C)C(=O)c2ccc(NC(=O)c3cnccn3)cc2OC[C@@H]1C	-8	x	x	x	3	x
COc1ccc(-c2cnc3c(-c4ccc(F)cc4)cnn3c2N)cc1	5	0	-4	-20	-1	x
SMILES	RAD52 anneal inh	NSD2 HMT inh	Glyco luc inh	RAD54 inh	Casp6 inh	AlphaScreen art
CC(=O)N[C@H]1CC[C@H](CCNC(=O)C2CC2)O[C@@H]1CO	-5	x	x	1	-1	x
NC1=C(Cl)C(=O)c2ccc(S(N)(=O)=O)cc2C1=O	25	114*	-20	2	100*	-2%
CC(=O)N1CCCc2cc(S(=O)(=O)CCC(=O)N3CCN(c4cccc(C)c4)C(C)C3)ccc21 (stereo not given)	-34	x	-1	3	23	x
[O-][n+]1cccc2c(Br)cc(Br)c(O)c21	-4	61*	4	-9	26	-5%
S=C(NCCCc1cnc[nH]1)NCCCN(Cc1ccccc1)c1ccc(Br)cn1	-22	x	-2	-3	-6	x
Cc1cc(C)nc(NS(=O)(=O)c2ccc(NC(=O)c3ccccc3Br)cc2)n1	1	65*	1	-3	23	1%
C[C@@H]1CN([C@H](C)CO)C(=O)c2cc(NC(=O)NC3CCCCC3)ccc2O[C@@H](C)CCCCO[C@@H]1CN(C)Cc1ccc2c(c1)OCO2	26	x	x	2	-1	x
Cc1nnc(SCC(=O)NC2CCCCCC2)n1N	-7	-1	0	-2	-16	x
CN(C)c1ccc(NC2=C(Cl)C(=O)c3ccccc3C2=O)cc1	0	58*	-18	6	4	8.8µM*
CCCNC(=O)Nc1ccc2c(c1)OC[C@@H](C)N(C(=O)CC)C[C@@H](C)[C@H](OC)CN(C)C2=O	-4	x	x	x	1	x
CC(=NO)c1cc(Br)c2cccc3c2c1CC3	-11	66*	-2	-4	0	-3%
CCNC(=O)C[C@@H]1CC[C@@H]2[C@@H](COc3ccc(NS(C)(=O)=O)cc3C(=O)N2C)O1	11	x	x	7	0	x
CCCN1CCc2c(sc(NC(=S)NC(=O)c3ccccc3)c2C#N)C1	33	3	-5	x	-57	x
Cc1ccc(S(=O)(=O)NC(C(=O)N2CCN(S(=O)(=O)c3cccc(F)c3)CC2)C(C)C)cc1 (stereo not given)	-12	94*	-1	4	4	4%
CCOc1ccc2[nH]c3c(NCCN(CC)CC)ncnc3c2c1	47	103*	4	35	-15	-4%
O=C(Nc1cc(Cl)ccc1-n1cncn1)c1cccs1	-19	68*	0	-3	-4	-1%
Cc1cc(C(=O)COC(=O)c2n[nH]c3ccccc23)c(C)n1C	x	71*	-14	6	x	-2%
COc1ccccc1CN1[C@H](CO)[C@@H]2c3ccccc3N(C(=O)C3CCCC3)C[C@@H]21	3	x	x	-22	2	x
COc1cccc(/C=C2\N=C(SC)SC2=O)c1OC	x	99*	1	-5	x	1%
COc1ccc(C(=O)c2c(N)sc3c2CCN(C)C3)cc1	-68	-4	-2	-22	-7	x
CCc1nnc(NC(=O)c2ccc3ccccc3n2)s1	-41	78*	-5	10	-5	-1%
